Assay results published in the supplement of paper PMC12669032.
Several values for one entry are separate records, joined by “and”; a condition that tells them apart may be missing. Equal entries are not always repeated.

The compounds below were run on Clostridium difficile (assay: growth AUC relative to DMSO control (median of replicates) (fraction); higher = more growth (less inhibition), active = hit call of the paper). Conditions: 20 µM; 24 h;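 active = AUC reduced over 20% with Padj below 0.05 in at least 2 of 3 replicates; inactive = otherwise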.
Summary of the method: (§1)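 Gut bacterial monocultures were grown anaerobically at 37 °C in mGAM from a starting OD600 of 0.05 with 20 µM compound (1% DMSO), in round-bottom 96-well plates under pierced gas-permeable seals, and OD600 was read hourly for 24 h. With the minimum OD set to 0, area under the growth curve was normalised to the plate median of solvent-only wells, or to row and column medians on the industrial chemical plate. Each value is the median of three biological replicates grown on separate days.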

Row | Compound | growth AUC
1 | C/C(=N\NC(=O)Nc1cc(F)cc(F)c1)c1ncccc1C(=O)[O-].[Na+] | 1 (inactive)
2 | C1=Cc2cccc3cccc1c23 | 1 (inactive)
3 | CCc1ccc(C(=O)NN(C(=O)c2cc(C)cc(C)c2)C(C)(C)C)cc1 | 0.965 (inactive)
4 | C#CCOc1ccc(CCNC(=O)C(OCC#C)c2ccc(Cl)cc2)cc1OC (stereo not drawn) | 0.981 (inactive)
5 | COC(=O)c1ccccc1S(=O)(=O)NC(=O)Nc1nc(C)nc(OC)n1 | 1.01 (inactive)

The compounds below were run on Collinsella aerofaciens in the same assay as above. Conditions: 20 µM; 24 h.
Summary of the method: as §1

Row | Compound | growth AUC
6 | Cc1cccc(C)c1N | 0.985 (inactive)
7 | C=CCOC(=O)C(C)(C)OC(=O)c1cc(-n2c(=O)cc(C(F)(F)F)n(C)c2=O)ccc1Cl | 0.961 (inactive)
8 | CCOP(=O)(NC(C)C)Oc1ccc(S(C)(=O)=O)c(C)c1 (stereo not drawn) | 1.01 (inactive)
9 | Cc1cc(OC(=O)N(C)C)nn1C(=O)N(C)C | 1.02 (inactive)
10 | CCCCCCCCSC(=O)Oc1cc(Cl)nnc1-c1ccccc1 | 0.973 (inactive)
11 | CC1(C(=O)Nc2ccc(O)c(Cl)c2Cl)CCCCC1 | 0.995 (inactive)
12 | CC(Oc1ccc(Oc2ccc(Cl)cc2Cl)cc1)C(=O)O (racemic) | 0.995 (inactive)
13 | C[Si](Cn1cncn1)(c1ccc(F)cc1)c1ccc(F)cc1 | 0.931 (inactive)
14 | CN(C)C1CSSSC1.O=C(O)C(=O)O | 1.03 (inactive)
15 | COP(=S)(OC)SCn1nnc2ccccc2c1=O | 0.941 (inactive)
16 | CCSC(=O)N1CCCCCC1 | 0.981 (inactive)
17 | O=C(O)c1c(Cl)ccc2cc(Cl)cnc12 | 0.947 (inactive)
18 | CCCSP(=S)(OCC)Oc1ccc(SC)cc1 (stereo not drawn) | 1.04 (inactive)
19 | Cc1cc(C(F)(C(F)(F)F)C(F)(F)F)ccc1NC(=O)c1cccc(I)c1C(=O)NC(C)(C)CS(C)(=O)=O | 1.7 (inactive)
20 | Cc1cc(Cl)ccc1O | 1.01 (inactive)
21 | COc1cc(OC)nc(NC(=O)NS(=O)(=O)c2ncccc2C(=O)N(C)C)n1 | 0.965 (inactive)
22 | Cc1cccc2sc3nncn3c12 | 1.07 (inactive)
23 | CCC(C)c1cc([N+](=O)[O-])cc([N+](=O)[O-])c1O (stereo not drawn) | 0.956 (inactive)
24 | CCOP(=S)(OCC)SCSC(C)(C)C | 0.96 (inactive)
25 | CCNc1nc(Cl)nc(NC(C)(C)C#N)n1 | 0.997 (inactive)

Row | Compound | growth AUC
26 | Cc1ccccc1C(=O)Nc1cccc(OC(C)C)c1 | 1 (inactive)
27 | N#CN=C1SCCN1Cc1ccc(Cl)nc1 | 0.98 (inactive)
28 | COP(=O)(OC)Oc1ccc(S(C)=O)c(C)c1 (stereo not drawn) | 0.996 (inactive)
29 | COCC(=O)N(c1c(C)cccc1C)[C@H](C)C(=O)OC | 1.04 (inactive)
30 | CC(=NC#N)N(C)Cc1ccc(Cl)nc1 | 1.02 (inactive)
31 | CC1(C)C(C(=O)OC(C#N)c2cccc(Oc3ccccc3)c2)C1(C)C (stereo not drawn) | 0.995 (inactive)
32 | CNC(=O)Oc1cc(C)c(N(C)C)c(C)c1 | 0.995 (inactive)
33 | CN(C)C(=S)SSC(=S)N(C)C | 0.957 (inactive)
34 | CCOP(=S)(OCC)SCn1nnc2ccccc2c1=O | 1.03 (inactive)
35 | [CH3][Hg][Cl] | 1.01 (inactive)
36 | CCCCc1c(C)nc(NCC)nc1OS(=O)(=O)N(C)C | 0.977 (inactive)
37 | CC1(C)[C@H](/C=C(\Cl)C(F)(F)F)[C@@H]1C(=O)O[C@@H](C#N)c1cccc(Oc2ccccc2)c1 | 0.932 (inactive)
38 | CCCN(CCOc1c(Cl)cc(Cl)cc1Cl)C(=O)n1ccnc1 | 1.02 (inactive)
39 | CCOP(=S)(OCC)Oc1cc(Cl)c(Br)cc1Cl | 0.98 (inactive)
40 | C/C(=N\NC(=O)Nc1cc(F)cc(F)c1)c1ncccc1C(=O)[O-].[Na+] | 0.965 (inactive)
41 | C1=Cc2cccc3cccc1c23 | 0.995 (inactive)
42 | CCc1ccc(C(=O)NN(C(=O)c2cc(C)cc(C)c2)C(C)(C)C)cc1 | 1 (inactive)
43 | C#CCOc1ccc(CCNC(=O)C(OCC#C)c2ccc(Cl)cc2)cc1OC (stereo not drawn) | 1 (inactive)
44 | COC(=O)c1ccccc1S(=O)(=O)NC(=O)Nc1nc(C)nc(OC)n1 | 0.957 (inactive)

Each compound was assayed on Coprococcus comes in the same assay as above. Conditions: 20 µM; 24 h.
Summary of the method: as §1

Row | Compound | growth AUC
45 | Cc1cccc(C)c1N | 1.02 (inactive)
46 | C=CCOC(=O)C(C)(C)OC(=O)c1cc(-n2c(=O)cc(C(F)(F)F)n(C)c2=O)ccc1Cl | 1 (inactive)
47 | CCOP(=O)(NC(C)C)Oc1ccc(S(C)(=O)=O)c(C)c1 (stereo not drawn) | 1.06 (inactive)
48 | Cc1cc(OC(=O)N(C)C)nn1C(=O)N(C)C | 1.03 (inactive)
49 | CCCCCCCCSC(=O)Oc1cc(Cl)nnc1-c1ccccc1 | 0.98 (inactive)
50 | CC1(C(=O)Nc2ccc(O)c(Cl)c2Cl)CCCCC1 | 0.965 (inactive)
51 | CC(Oc1ccc(Oc2ccc(Cl)cc2Cl)cc1)C(=O)O (racemic) | 0.943 (inactive)
52 | C[Si](Cn1cncn1)(c1ccc(F)cc1)c1ccc(F)cc1 | 0.412 (active)
53 | CN(C)C1CSSSC1.O=C(O)C(=O)O | 0.99 (inactive)
54 | COP(=S)(OC)SCn1nnc2ccccc2c1=O | 0.997 (inactive)
55 | CCSC(=O)N1CCCCCC1 | 1.02 (inactive)
56 | O=C(O)c1c(Cl)ccc2cc(Cl)cnc12 | 1 (inactive)
57 | CCCSP(=S)(OCC)Oc1ccc(SC)cc1 (stereo not drawn) | 1.04 (inactive)
58 | Cc1cc(C(F)(C(F)(F)F)C(F)(F)F)ccc1NC(=O)c1cccc(I)c1C(=O)NC(C)(C)CS(C)(=O)=O | 1.21 (inactive)
59 | Cc1cc(Cl)ccc1O | 0.989 (inactive)
60 | COc1cc(OC)nc(NC(=O)NS(=O)(=O)c2ncccc2C(=O)N(C)C)n1 | 0.966 (inactive)
61 | Cc1cccc2sc3nncn3c12 | 0.98 (inactive)
62 | CCC(C)c1cc([N+](=O)[O-])cc([N+](=O)[O-])c1O (stereo not drawn) | 0.884 (inactive)
63 | CCOP(=S)(OCC)SCSC(C)(C)C | 0.996 (inactive)
64 | CCNc1nc(Cl)nc(NC(C)(C)C#N)n1 | 0.988 (inactive)

Row | Compound | growth AUC
65 | Cc1ccccc1C(=O)Nc1cccc(OC(C)C)c1 | 1.02 (inactive)
66 | N#CN=C1SCCN1Cc1ccc(Cl)nc1 | 1.04 (inactive)
67 | COP(=O)(OC)Oc1ccc(S(C)=O)c(C)c1 (stereo not drawn) | 1.01 (inactive)
68 | COCC(=O)N(c1c(C)cccc1C)[C@H](C)C(=O)OC | 1.04 (inactive)
69 | CC(=NC#N)N(C)Cc1ccc(Cl)nc1 | 1.06 (inactive) and 0.993 (inactive)
70 | CC1(C)C(C(=O)OC(C#N)c2cccc(Oc3ccccc3)c2)C1(C)C (stereo not drawn) | 1.03 (inactive)
71 | CNC(=O)Oc1cc(C)c(N(C)C)c(C)c1 | 1.01 (inactive)
72 | CN(C)C(=S)SSC(=S)N(C)C | 0.833 (inactive)
73 | CCOP(=S)(OCC)SCn1nnc2ccccc2c1=O | 1.01 (inactive)
74 | [CH3][Hg][Cl] | 0.816 (inactive)
75 | CCCCc1c(C)nc(NCC)nc1OS(=O)(=O)N(C)C | 0.996 (inactive)
76 | CC1(C)[C@H](/C=C(\Cl)C(F)(F)F)[C@@H]1C(=O)O[C@@H](C#N)c1cccc(Oc2ccccc2)c1 | 0.959 (inactive)
77 | CCCN(CCOc1c(Cl)cc(Cl)cc1Cl)C(=O)n1ccnc1 | 0.487 (active)
78 | CCOP(=S)(OCC)Oc1cc(Cl)c(Br)cc1Cl | 0.976 (inactive)
79 | C/C(=N\NC(=O)Nc1cc(F)cc(F)c1)c1ncccc1C(=O)[O-].[Na+] | 1.01 (inactive)
80 | C1=Cc2cccc3cccc1c23 | 1.01 (inactive)
81 | CCc1ccc(C(=O)NN(C(=O)c2cc(C)cc(C)c2)C(C)(C)C)cc1 | 0.987 (inactive)
82 | C#CCOc1ccc(CCNC(=O)C(OCC#C)c2ccc(Cl)cc2)cc1OC (stereo not drawn) | 0.992 (inactive)
83 | COC(=O)c1ccccc1S(=O)(=O)NC(=O)Nc1nc(C)nc(OC)n1 | 0.975 (inactive)
